Results on 16 compounds are retold here after PMC5540273 (PLoS ONE, 2017).

Assay [1] deals with T1, PYK2.
T1 construct: gene PTK2B
The conditions noted are these: concentration: 1 μM, replicates: in singlicate, n = 1.

In assay [2] the test system is QSK. To be noted: concentration: 1 μM, replicates: in singlicate; n = 1.
The test system of assay [3] is RAF1. The conditions noted are these: concentration: 1 μM, replicates: in singlicate, n = 1.
In assay [4] the test system is RET. To be noted: concentration: 1 μM, replicates: in singlicate, n = 1.
The test system of assay [5] is RIOK1. To be noted: concentration: 1 μM, replicates: in singlicate, n = 1.
In assay [6] the test system is RIOK2. To be noted: concentration: 1 μM, replicates: in singlicate; n = 1.
The subject of assay [7] is RIOK3. To be noted: concentration: 1 μM, replicates: in singlicate, n = 1.
Assay [8] has as its system RIPK1. The conditions noted are these: concentration: 1 μM, replicates: in singlicate, n = 1.
In assay [9] the test system is RIPK2. The conditions noted are these: concentration: 1 μM, replicates: in singlicate, n = 1.
For assay [10], the system named is RIPK4. To be noted: concentration: 1 μM, replicates: in singlicate, n = 1.

The structures appear in SMILES notation. Several values for one entry are separate records, joined by “and”; a condition that tells them apart may be missing. Equal entries are not always repeated. Where two headings read alike, the source gives them in different places.
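Further: KINOMEscan kinase panel screen.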

In the case of `Cc1cccc(-c2nc(-c3ccc(S(C)(=O)=O)cc3)sc2-c2ccncc2)c1`, the “%Inh” value in [1] is 2%; in assay [2], 8%; in assay [3], 25%; in assay [4], 14%; in assay [5], 19%; in [6], 27%. The “%Inh” value in assay [7] worked out at 0%; in assay [8], 0%; in [9], 59%; in assay [10], 0%.

`Cl.Cl.Cl.Fc1ccc(-c2ncn(C3CCNCC3)c2-c2ccnc(Nc3ccccc3)n2)cc1` [SB-238039]: the “%Inh” value was 0% and 12% in assay [1] (1 µM); 0% in assay [2]; 18% and 8% in assay [3] (1 µM); 8% and 20% in assay [4] (1 µM); 11% and 52% in assay [5] (1 µM); 0% in [6]. Further, the “%Inh” value is 3% and 32% in assay [7] (1 µM); 35% and 0% in assay [8] (1 µM); 76% and 65% in [9] (1 µM); 13% and 42% in assay [10] (1 µM).

On to `CC(C)(C)n1cnc2c(N)ncnc21` [SKF-97359], for which the “%Inh” value is 0% in assay [1]; 0% in assay [2]; 15% in [3]; 19% in assay [4]; 2% in [5]; 0% in assay [6]. For the same compound, the “%Inh” value in assay [7] is recorded as 0%; in assay [8] it was 0%; in assay [9], 0%; in assay [10], 67%.

For the compound `c1ccc(-c2n[nH]cc2-c2ccnc3ccccc23)nc1` [GW271431], the “%Inh” value stood at 9% in assay [1]; 0% in assay [2]; 2% in [3]; 0% in assay [4]; 58% in assay [5]; 11% in assay [6]. Also, the “%Inh” value turned out to be 26% in assay [7], 20% in assay [8], 23% in assay [9] and 2% in assay [10].

As for `Cc1ccc(C(=O)NCC(N)=O)cc1-n1c(C)cc(OCc2ccc(F)cc2F)c(Br)c1=O`, the “%Inh” value in assay [1] was found to be 15%; in assay [2] it was 0%; in assay [3], 37%; in assay [4], 5%; in assay [5] it was 1%; in assay [6], 0%. The “%Inh” value amounted to 0% in assay [7], 13% in [8], 0% in assay [9] and 0% in assay [10].

In the case of `O=c1cc(N2CCOCC2)nc2n(Cc3cccc(F)c3)ccn12` [GSK2297430], the “%Inh” value in assay [1] was 22%; in assay [2] it was 0%; in assay [3], 0%; in [4], 31%; in assay [5], 35%; in assay [6], 11%. Further, the “%Inh” value in assay [7] came to 35%; in assay [8] it was 0%; in assay [9], 0%; in assay [10] it was 0%.

For `COc1cc2c(cc1OC[C@@H](O)CO)ncc1c3ccc(C#N)cc3[nH]c21`, the “%Inh” value came to 0% in assay [1]; 8% in assay [2]; 21% in assay [3]; 52% in assay [4]; 65% in [5]; 0% in [6]. Besides, the “%Inh” value in assay [7] turned out to be 76%; in assay [8] it was 0%; in [9] it was 0%; in assay [10], 0%.

Regarding `CN(C1=C(c2ccccc2)C(=O)NC1=O)c1ccccc1` [SB-334860], the “%Inh” value in assay [1] came out at 0%; in [2], 0%; in [3], 18%; in [4], 0%; in [5] it was 0%; in assay [6], 4%. Further, the “%Inh” value was 0% in assay [7], 30% in [8], 44% in [9] and 20% in assay [10].

As for `Nc1nccc(-c2c(-c3ccc(F)cc3)ncn2C2CCN(CC(F)(F)F)CC2)n1` [SB-236560], the “%Inh” value turned out to be 5% in assay [1]; 0% in assay [2]; 0% in [3]; 12% in assay [4]; 32% in assay [5]; 0% in assay [6]. In addition, the “%Inh” value in [7] is listed as 19%; in [8], 0%; in [9] it was 51%; in [10], 72%.

Turning to `Fc1ccc(-c2nn3c(OCC(F)(F)F)cccc3c2-c2ccncc2)cc1` [GW514784], the “%Inh” value in assay [1] is 1%; in assay [2] it was 0%; in [3] it was 8%; in assay [4] it was 0%; in [5] it was 39%; in [6], 0%. Further, the “%Inh” value in assay [7] stood at 5%; in assay [8], 0%; in assay [9], 43%; in assay [10], 0%.

On to `O=C(Nc1n[nH]c2cc(-c3cccc(F)c3)ccc12)C1CC1` [SB-735464], for which the “%Inh” value stood at 0% in assay [1]; 28% in assay [2]; 15% in assay [3]; 0% in [4]; 66% in assay [5]; 40% in assay [6]. The “%Inh” value in assay [7] is on record as 0%; in assay [8], 38%; in assay [9], 0%; in assay [10], 18%.

Take `C[C@@H](Oc1cc(-n2cnc3ccc(NC(=O)NC(C)(C)C)cc32)sc1C(N)=O)c1ccccc1Cl` [GSK346294]: the “%Inh” value in [1] stood at 0%; in [2], 0%; in [3] it was 0%; in [4], 24%; in assay [5], 56%; in assay [6], 0%. In addition, the “%Inh” value in [7] was found to be 34%; in assay [8], 21%; in assay [9], 14%; in assay [10] it was 4%.

For the compound `COc1ccc(CNC(=O)NC2CCN(c3ccnc(Nc4ccc(OC)cc4)n3)C2)cc1` (stereo not shown) [GSK1379727], the “%Inh” value in [1] worked out at 1%; in [2] it was 0%; in [3], 12%; in assay [4] it was 15%; in assay [5] it was 8%; in assay [6], 0%. The “%Inh” value in assay [7] stood at 18%; in assay [8], 50%; in assay [9], 0%; in assay [10], 0%.

Take `CN(C(=O)c1ccc(-c2cc(-c3c[nH]nc3-c3ccccn3)ccn2)cc1)C1CCOCC1` [GW810083]: the “%Inh” value in assay [1] is 0%; in [2], 0%; in [3] it was 0%; in assay [4], 17%; in assay [5], 54%; in assay [6], 0%. For the same compound, the “%Inh” value was 33% in assay [7], 0% in assay [8], 0% in assay [9] and 69% in assay [10].

`Cc1nnc(-c2ccc3ncc(-c4ccc(S(C)=O)cc4)n3c2)o1` (stereo not shown): the “%Inh” value in [1] was determined as 0%; in assay [2], 0%; in [3], 49%; in [4] it was 9%; in assay [5], 0%; in [6] it was 0%. Moreover, the “%Inh” value in assay [7] is reported as 0%; in assay [8] it was 0%; in [9] it was 21%; in [10], 24%.

With `CCn1cnc2c(N)ncnc21` [GW345098], the “%Inh” value in assay [1] came out at 8%; in [2] it was 13%; in [3], 3%; in assay [4], 0%; in assay [5], 30%; in assay [6], 6%. The “%Inh” value was determined as 8% in assay [7], 11% in assay [8], 1% in [9] and 6% in [10].
